Bioassay records (PubChem)
This is a sample that favours compounds with a hit; in the whole collection about 19% have one here.
DT40 TDP1 CPT – DT40-hTDP1 cell growth loss with CPT; chicken DT40 Tdp1-/-;hTDP1 cells + 20 nM CPT, ATP luminescence, 48 h; Potency, µM (top dose mostly 46.2 µM), usual class: inhibitors; hit rate 12% among 420,000; further: nearly all actives have a fitted effect of over 55% in size
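Chicken DT40 Tdp1-/- cells stably complemented with human TDP1 were seeded at 400 cells/well in medium containing 20 nM camptothecin, exposed to pin-transferred compounds, and grown at 37 °C for at least 48 hr. Viability was read as ATP luminescence.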
HepG2 tox – HepG2 cytotoxicity, counter-screen for TGF-b inhibitors; HepG2 CAGA-GFP viability, ATP luminescence, 18 h; hit rate 0.76% among 410,000; Potency, µM (doses to about 46.1 µM), most hits filed as cytotoxic; AID 588856
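HepG2 CAGA-GFP cells (1000/well, DMEM with 1% FBS) received compound, then TGF-beta at 500 pg/mL final, and were incubated 18 hours at 37 degrees C. Viability was read by CellTiter-Glo luminescence. Media-only wells were set as complete cell-killing and DMSO as no toxicity.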
IL1B secr inh – blocks inflammasome-driven IL-1 beta release; hit rate 4.7% among 360,000; THP-1 LPS/ATP IL-1B secretion, AlphaLISA, 16 h; stronger effect = lower value; activity change, % at 57.5 µM; AID 743279; in the data active means activity change below about -50%; inconclusive means mostly about -30% to -49%
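THP-1 cells pretreated 1 hr with compounds (up to 57.5 uM final), then stimulated with LPS (250 ng/mL final) plus ATP (1.25 mM final); secreted IL-1B measured by AlphaLISA after 16 hr, decreased signal indicating inhibition.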
TGFb SMAD3 inh – blocks TGF-b signaling; Potency, µM (doses to about 46.1 µM), hits mostly inhibitors; hit rate 1.2% among 410,000; HepG2 CAGA-GFP TGF-b/SMAD3 reporter, GFP fluorescence, 18 h; TGF-beta stimulated, 500 pg/mL final; further: nearly all actives have a fitted effect of over 65% in size
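HEPG2 CAGA-GFP reporter cells (1000/well, DMEM with 1% FBS) received compounds, then recombinant TGF-beta at 500 pg/mL final for 18 hours at 37 degrees C. Per-cell GFP summed per well was normalised to unstimulated and stimulated DMSO controls before curve fitting.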
TDP1 cell noCPT – qHTS for Inhibitors of human tyrosyl-DNA phosphodiesterase 1 (TDP1): qHTS in cells in absence of CPT; Potency, µM (highest dose often 46.2 µM), usual class: inhibitors; AID 686978, 2013; hit rate 15% among 420,000; DT40 Tdp1-/- hTDP1 cells, no CPT, ATP luminescence, 48 h; further: nearly all actives have a fitted effect of over 55% in size
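Stably hTDP1-transfected Tdp1-null chicken DT40 cells were treated with library compounds minus camptothecin and grown for at least 48 hr at 37 °C, after which cellular ATP was quantified by luminescence.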
S-ASM inh – inhibitors of human secretory acid sphingomyelinase; Potency, µM (titrated, usually from 57.5 µM), usual class: inhibitors; AID 504937; hit rate 0.006% among 340,000; P17405; placental ASM, HMU-PC fluorogenic substrate, 60 min
Target sequence (P17405 47-631 limits assumed): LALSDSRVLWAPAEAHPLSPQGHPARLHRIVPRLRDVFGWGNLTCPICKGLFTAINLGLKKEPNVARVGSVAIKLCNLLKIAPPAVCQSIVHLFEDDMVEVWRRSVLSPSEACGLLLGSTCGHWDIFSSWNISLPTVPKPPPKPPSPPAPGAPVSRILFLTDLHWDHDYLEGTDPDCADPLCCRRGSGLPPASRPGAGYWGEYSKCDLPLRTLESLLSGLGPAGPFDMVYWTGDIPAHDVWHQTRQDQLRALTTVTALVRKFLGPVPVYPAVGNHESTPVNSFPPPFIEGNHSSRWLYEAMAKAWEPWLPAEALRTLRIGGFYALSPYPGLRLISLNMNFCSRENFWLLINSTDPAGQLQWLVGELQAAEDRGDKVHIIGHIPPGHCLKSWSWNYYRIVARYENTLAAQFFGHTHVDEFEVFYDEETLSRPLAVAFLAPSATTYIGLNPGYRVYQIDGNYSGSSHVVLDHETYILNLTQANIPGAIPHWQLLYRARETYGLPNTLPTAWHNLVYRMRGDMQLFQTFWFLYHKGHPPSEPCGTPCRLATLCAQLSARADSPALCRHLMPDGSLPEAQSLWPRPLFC
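qHTS format. ASM enzyme prepared from human placenta hydrolyses the fluorogenic substrate HMU-PC0 (9 uM final) over 60 min at 37 °C after a 10 min compound preincubation.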
Numbers stand for hits; i = inactive; ? = inconclusive; nt = no result shown. Unless noted, the call rests on the fitted dose curve; in most records, active means well fitted curve in the direction sought with a large enough effect; inconclusive means small, poorly fitted or top-dose-only effect, or another doubt; inactive means no such curve, though single readings can be large; an effect the other way counts as inactive or inconclusive.

SMILES	DT40 TDP1 CPT	HepG2 tox	IL1B secr inh	TGFb SMAD3 inh	TDP1 cell noCPT	S-ASM inh
N#Cc1ccccc1NC(=O)Cn1cnc2onc(-c3cccc(F)c3)c2c1=O	i	i	nt	i	i	nt
C[n+]1ccccc1N1CCN(c2ccccc2Cl)CC1	23µM	i	i	i	?	i
COc1cc(NC(=O)c2cc(-c3ccccc3)on2)cc(OC)c1OC	?	i	i	i	13µM	i
Cc1ccc(-c2cnc(NCc3c(F)cccc3Cl)n2C)cc1	15µM	i	nt	i	23µM	nt
CCOC(=O)c1cccc(NC(=O)c2c(NCc3ccccc3)[nH]c(=O)[nH]c2=O)c1	?	i	i	i	?	i
COc1ccc(NC(=O)N(C)C[C@H]2Oc3ccc(NC(=O)Nc4c(C)noc4C)cc3C(=O)N([C@H](C)CO)C[C@H]2C)cc1	i	i	i	i	i	i
CCc1cccc(C)c1NC(=O)CCNC(=O)c1cccc(C)c1	i	i	i	i	i	i
Cc1ccc(Nc2nccc(N(C)c3ccc4c(C)n(C)nc4c3)n2)cc1S(N)(=O)=O	10.6µM	nt	nt	nt	13.3µM	nt
CCn1c(SCC(=O)Nc2nc3ccccc3s2)nc2c(c1=O)SC(C)C2 (centres undefined)	0.73µM	i	?	?	23µM	i
CCCCNC(=O)c1ccc2c(SCC(=O)O)c3c(nc2c1)CCCC3	i	i	i	i	i	i
C[C@@H]1CN([C@H](C)CO)C(=O)c2c(c3ccccc3n2C)-c2ccccc2CO[C@H]1CN(C)C(=O)CCC(F)(F)F	?	i	i	i	?	nt
CCCCN1C(=O)C(CC(=O)NC(c2ccccc2)c2ccccc2)CC(C(=O)N(CC)CC)=C1C (centres undefined)	18.4µM	i	?	i	20.6µM	nt
CC(=O)N[C@@H]1C=C[C@@H](CC(=O)NCc2ccc(Cl)cc2)O[C@@H]1CO	i	nt	i	nt	i	nt
CCOc1ccc(-c2nn(-c3ccccc3)cc2/C=C(\C#N)S(=O)(=O)c2ccccc2)cc1C	?	i	i	i	13µM	i
COc1ccc(-n2nc3c(N4CCC(C(=O)N5CCC(C)CC5)CC4)nnc(C)c3c2C)cc1	?	i	?	?	?	i
Cc1cc2nc(/C=C/c3cccnc3)[nH]c2cc1C	0.018µM	i	i	?	0.018µM	i
Cc1ccc(OCCn2cc(/C(N)=N/O)c3ccccc32)cc1C	i	i	i	i	?	i
O=C(NC(=S)Nc1ccccn1)c1ccco1	13µM	i	i	?	?	i
O=Cc1sc(Nc2ccccc2)nc1Cl	i	i	i	?	?	i
Clc1ccccc1N1CCN(c2ncnc3nc[nH]c23)CC1	i	i	i	i	i	i
CCN(Cc1ccccc1)C(c1ccccn1)c1nnnn1C1CCCCC1 (centres undefined)	?	i	i	?	?	i
CCSc1ccccc1C(=O)Nc1ccc(-c2nc3ccccc3s2)c(O)c1	9.2µM	i	nt	i	13µM	nt
COc1cc(/C=C2/C(=N)N3C(c4ccccc4)=CSC3=NC2=O)ccc1OCC(=O)O	21µM	i	i	i	15µM	2.5µM
COc1ccccc1CN(C)C(=O)c1cccc(S(=O)(=O)N2CCc3ccccc3C2)c1	?	i	?	?	16µM	i
CCCCOCc1cc(CN2CCN(c3cccc(Cl)c3)CC2)c(O)c2ncccc12	16.4µM	i	nt	nt	3.26µM	nt
